# Measured values published in PubChem BioAssay (Tox21).
# Values without a mark were called inactive. Inconclusive results are not listed. Entries that show only a call come without a potency. Active and inactive are the calls of the source. Unless noted, calls follow the shape of the dose curve; as a rule, active = well fitted curve in the direction sought with a large enough effect in the repeat runs; inconclusive = weak or mixed curves; inactive = no such curve, though single readings can be large; an effect the other way counts as inactive or inconclusive.
# Tests used:
# [1] = target: Estrogen receptor (Homo sapiens) (UniProt P03372); experiment: qHTS assay to identify small molecule agonists of the estrogen receptor alpha (ER-alpha) signaling pathway in the presence of an antagonist (AID 1259383; calls by dose curve; also: nearly all actives have a fitted effect of over 15% in size; also: potency is read from the fitted curve at half-maximal effect; as to activation: top concentration of the series differs between compounds)
# Method in brief: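 Quantitative HTS confirmation: compounds titrated at 15 concentrations onto estrogen-deprived VM7Luc4E2 cells carrying a four-ERE luciferase construct, with ICI-182,780 present at 10.0nM final. Signal is luminescence after 22hr exposure.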
# [2] = qHTS assay to identify small molecule agonists or antagonists of the thyroid stimulating hormone receptor (TSHR) signaling pathway - wild type cell line counter screen (AID 1259384; calls by dose curve)
# Method in brief: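 Wild-type HEK293 cells were plated 18 h at 37 C/5% CO2, pin-dosed with compound plus Ro20-1724 medium, held 30 min at room temperature, then given cAMP-d2 and anti-cAMP-cryptate; fluorescence was read after 1 h. Fifteen concentrations, triplicate.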
# [3] = target: Thyrotropin receptor (Homo sapiens) (UniProt P16473); experiment: qHTS assay to identify small molecule antagonists of the thyroid stimulating hormone receptor (TSHR) signaling pathway (AID 1259385; calls by dose curve; also: nearly all actives have a fitted effect of over 20% in size)
# Method in brief: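 TSHR-HEK293 cells were plated and held 18 h at 37C/5% CO2, then given compound plus Ro20-1724 and stimulated with TSH at 1.5 ng/mL final. After 30 min at room temperature, cAMP was detected with cAMP-d2/anti-cAMP-cryptate (1 h) by fluorescence.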
# [4] = qHTS assay to identify small molecule agonists of the estrogen receptor alpha (ER-alpha) signaling pathway in the presence of an antagonist - cell viability counter screen (AID 1259386);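 also: series mostly up to about 92 µM; cells exposed to compounds for 22 h at 37 °C before the viability read; nearly all actives have a fitted effect of over 30% in size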
# Method in brief: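 The test measures whether compounds kill ER-alpha reporter cells (VM7Luc4E2) under antagonist co-treatment (ICI-182,780, 10.0nM). Fluorescence from CellTiter-Fluor is read after a 22hr exposure.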
# [5] = target: Progesterone receptor (Homo sapiens) (UniProt P06401); experiment: qHTS assay to identify small molecule agonists of the progesterone receptor (PR) signaling pathway (AID 1346784; calls by dose curve; also: nearly all actives have a fitted effect of over 30% in size; also: potency is read from the fitted curve at half-maximal effect)
# Method in brief: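 Cells (PR-UAS-bla HEK 293T, GripTite) were plated in assay medium containing 2% charcoal-stripped FBS and incubated 6 hr. Test compounds in DMSO were added for 16 hr at 37C. FRET substrate was then loaded for 2 hr at room temperature before fluorescence reading.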
# [6] = qHTS assay to identify small molecule antagonists of the progesterone receptor (PR) signaling pathway - cell viability counter screen (AID 1346798); also: series mostly up to about 92 µM; nearly all actives have a fitted effect of over 50% in size
# Method in brief: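 Counter screen for cytotoxicity: viability of PR-UAS-bla HEK293T cells was measured with CellTiter-Glo luminescence following 16 hr compound exposure in the presence of R5020.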
# [7] = qHTS assay to identify small molecule agonists of the progesterone receptor (PR) signaling pathway - cell viability counter screen (AID 1346799; calls by dose curve; also: nearly all actives have a fitted effect of over 45% in size)
# Method in brief: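 Cells (PR-UAS-bla HEK293T) are plated at 3,000/well in 2% charcoal-stripped FBS medium, rested 6 hr, dosed and incubated 16 hr at 37C. CellTiter-Glo is then added and luminescence measured after 30 min at room temperature.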
# [8] = qHTS assay to identify small molecule antagonists of the TGF-beta/Smad signaling pathway - cell viability counter screen (AID 1346824); also: nearly all actives have a fitted effect of over 50% in size
# Method in brief: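 SBE-bla HEK 293T cells were plated overnight at 37 C, then given compounds in DMSO plus TGF-beta1 (added as 0.25 ng/mL solution) for 5 hr. After the bla read, CellTiter-Glo was added to the same wells and luminescence read after 30 min at room temperature.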
# [9] = qHTS assay to identify small molecule agonists of the TGF-beta/Smad signaling pathway - cell viability counter screen (AID 1346829); also: top concentration of the series differs between compounds; nearly all actives have a fitted effect of over 45% in size
# Method in brief: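 CellTiter-Glo luminescence readout; SBE-bla HEK 293T cells, overnight plating, compound 5 hr at 37 C/5% CO2, then bla substrate 2 hr RT, then CellTiter-Glo 30 min RT.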
# [10] = qHTS assay to identify small molecule agonists of the TGF-beta/Smad signaling pathway (AID 1346859; active = well fitted activation curve with a large enough effect in the signal ratio in the repeat runs, not every such curve was filed as active; the % refers to the signal ratio; also: series mostly up to about 77 µM)
# Method in brief: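 Reporter line: HEK 293T with stably integrated SBE-controlled beta-lactamase. Compound exposure lasts 5 hr at 37 C and 5% CO2; substrate loading follows for 2 hr at room temperature, with emission read at 460 and 530 nm.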
# [11] = target: Thyrotropin-releasing hormone receptor (Homo sapiens) (UniProt P34981); experiment: qHTS assay to identify small molecule antagonists of the thyrotropin-releasing hormone receptor (TRHR) signaling pathway (AID 1346877; active = well fitted inhibition curve with a large enough effect in the repeat runs, not every such curve was filed as active; also: series mostly up to about 51 µM)
# Method in brief: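 Overnight-plated (18 h, 37 °C) HEK293 cells expressing TRHR were dye-loaded 2 h, treated with compound, then stimulated with TRH at 1 nM final. Fluorescence intensity was captured every second for 3 min.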
# [12] = target: Thyrotropin-releasing hormone receptor (Homo sapiens) (UniProt P34981); experiment: qHTS assay to identify small molecule agonists of the thyrotropin-releasing hormone receptor (TRHR) signaling pathway (AID 1346891; calls by dose curve;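 also: HEK293 cells expressing TRHR with calcium dye readout; series mostly up to about 58 µM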)
# Method in brief: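 Cells: TRHR-Hek293, seeded and incubated 18 h. Dye loading: 2 h at 37 °C. Compound added from DMSO stock by pin tool. Read-out: kinetic calcium fluorescence over 3 min.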
# [13] = Human pregnane X receptor (PXR) small molecule agonists, qHTS cell viability counter screen (AID 1346977); also: nearly all actives have a fitted effect of over 50% in size
# Method in brief: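 Cytotoxicity counter screen run in the same wells as the PXR luciferase assay, using PXR-Luc HepG2 cells in charcoal-stripped serum medium. Viability: CellTiter-Fluor fluorescence after 24hr compound treatment.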
# [14] = Caspase-3/7 induction in HepG2 cells by small molecules, qHTS assay (AID 1346978); also: nearly all actives have a fitted effect of over 15% in size
# Method in brief: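 Wild-type HepG2 cells (2,000/well) were settled 5 h at 37 C, 5% CO2, then exposed to compounds in DMSO for 17 h. Caspase-3/7 activity was read by luminescence 30 min after adding Caspase-Glo 3/7 reagent at room temperature.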
# [15] = Caspase-3/7 induction in CHO-K1 cells by small molecules, qHTS cell viability counter screen (AID 1346979); also: nearly all actives have a fitted effect of over 35% in size
# Method in brief: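 Cytotoxicity counter screen run in parallel with the caspase-3/7 assay: CHO-K1 cells, 16hr compound treatment at 37C, then CellTiter-Fluor for 1hr before fluorescence reading.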
# [16] = Caspase-3/7 induction in CHO-K1 cells by small molecules, qHTS assay (AID 1346980); also: nearly all actives have a fitted effect of over 15% in size
# Method in brief: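 Wild-type cells were seeded at 1,500 per well and settled 5 hr at 37 C, 5% CO2, then exposed to DMSO-dissolved compounds for 17 hr. Caspase-Glo 3/7 reagent was added, and luminescence was read after 30min at room temperature.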
# [17] = Caspase-3/7 induction in HepG2 cells by small molecules, qHTS cell viability counter screen (AID 1346981); also: series mostly up to about 92 µM; nearly all actives have a fitted effect of over 30% in size
# Method in brief: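 Treatment of HepG2 cells with DMSO-delivered compounds ran 16 hr at 37 C following a 5-hr pre-incubation of 2,000 cells/well. CellTiter-Fluor fluorescence, read after 1 hr, served as the viability measure in a qHTS format.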
# [18] = target: Nuclear receptor subfamily 1 group I member 2 (Homo sapiens) (UniProt O75469); experiment: Human pregnane X receptor (PXR) small molecule agonists, qHTS assay (AID 1346982); also: nearly all actives have a fitted effect of over 35% in size; also: potency is read from the fitted curve at half-maximal effect
# Method in brief: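 Stable HepG2 line reporting PXR-mediated CYP3A4 expression via luciferase. Treatment: 24 hr with compounds in DMSO at 37 C. Detection: ONE-Glo luminescence.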
# [19] = target: Progesterone receptor (Homo sapiens) (UniProt P06401); experiment: qHTS assay to identify small molecule antagonists of the progesterone receptor (PR) signaling pathway (AID 1346795; active = well fitted inhibition curve with a large enough effect in the signal ratio in the repeat runs, not every such curve was filed as active; the % refers to the signal ratio; also: potency is read from the fitted curve at half-maximal effect)
# Method in brief: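 Antagonist mode: compounds tested against 1 nM (final) promegestone stimulation in HEK293T cells expressing PR-UAS-bla reporter, 16 hr at 37C, 5% CO2; beta-lactamase activity detected via B/G FRET substrate after 2 hr at room temperature.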
# [20] = target: Nuclear receptor subfamily 1 group I member 2 (Rattus norvegicus) (UniProt Q9R1A7); experiment: Rat pregnane X receptor (rPXR) activation by small molecules, qHTS assay (AID 1346983); conditions: rPXR luciferase reporter cells, One-Glo luminescence, 24 h; max activation: hits give high values; also: nearly all actives have a fitted effect of over 20% in size
# Method in brief: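 Cell-based rPXR luciferase reporter assay, 2,000 cells per well, rested 5hr at 37 C before compound addition in DMSO, then 24 hr at 37 C. One-Glo reagent was added and luminescence read after 30 min at room temperature.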
# Estrogen receptor (Homo sapiens), sequence (P03372 whole entry, looked up): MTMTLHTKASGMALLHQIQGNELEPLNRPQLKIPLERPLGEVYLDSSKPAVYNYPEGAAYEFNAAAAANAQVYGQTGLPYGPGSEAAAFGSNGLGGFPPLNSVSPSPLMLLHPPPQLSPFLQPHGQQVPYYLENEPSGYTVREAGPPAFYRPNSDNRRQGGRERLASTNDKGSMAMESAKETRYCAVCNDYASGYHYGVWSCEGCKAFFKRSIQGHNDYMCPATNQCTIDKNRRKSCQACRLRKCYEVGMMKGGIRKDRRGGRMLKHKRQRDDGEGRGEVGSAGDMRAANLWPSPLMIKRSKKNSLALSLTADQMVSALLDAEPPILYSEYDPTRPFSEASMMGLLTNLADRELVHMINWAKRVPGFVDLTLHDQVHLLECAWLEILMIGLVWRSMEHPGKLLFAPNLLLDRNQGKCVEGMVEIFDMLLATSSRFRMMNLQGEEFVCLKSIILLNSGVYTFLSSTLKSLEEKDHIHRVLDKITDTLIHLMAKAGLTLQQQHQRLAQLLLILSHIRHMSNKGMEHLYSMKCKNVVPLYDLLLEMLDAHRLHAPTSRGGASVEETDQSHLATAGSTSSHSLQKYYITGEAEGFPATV
# Nuclear receptor subfamily 1 group I member 2 (Homo sapiens), sequence (O75469 whole entry, looked up): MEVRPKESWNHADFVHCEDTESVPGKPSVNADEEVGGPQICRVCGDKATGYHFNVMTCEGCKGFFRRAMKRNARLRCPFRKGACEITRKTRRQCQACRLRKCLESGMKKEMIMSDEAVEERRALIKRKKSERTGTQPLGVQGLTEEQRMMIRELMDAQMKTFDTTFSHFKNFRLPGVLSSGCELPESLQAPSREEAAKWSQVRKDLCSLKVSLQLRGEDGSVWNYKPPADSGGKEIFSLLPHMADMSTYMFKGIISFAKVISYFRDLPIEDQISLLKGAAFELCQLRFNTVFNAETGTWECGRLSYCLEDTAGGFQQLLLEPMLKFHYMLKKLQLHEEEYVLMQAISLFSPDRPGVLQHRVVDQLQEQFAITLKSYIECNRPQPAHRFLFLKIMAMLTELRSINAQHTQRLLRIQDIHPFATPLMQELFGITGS
# Progesterone receptor (Homo sapiens), sequence (P06401 whole entry, looked up): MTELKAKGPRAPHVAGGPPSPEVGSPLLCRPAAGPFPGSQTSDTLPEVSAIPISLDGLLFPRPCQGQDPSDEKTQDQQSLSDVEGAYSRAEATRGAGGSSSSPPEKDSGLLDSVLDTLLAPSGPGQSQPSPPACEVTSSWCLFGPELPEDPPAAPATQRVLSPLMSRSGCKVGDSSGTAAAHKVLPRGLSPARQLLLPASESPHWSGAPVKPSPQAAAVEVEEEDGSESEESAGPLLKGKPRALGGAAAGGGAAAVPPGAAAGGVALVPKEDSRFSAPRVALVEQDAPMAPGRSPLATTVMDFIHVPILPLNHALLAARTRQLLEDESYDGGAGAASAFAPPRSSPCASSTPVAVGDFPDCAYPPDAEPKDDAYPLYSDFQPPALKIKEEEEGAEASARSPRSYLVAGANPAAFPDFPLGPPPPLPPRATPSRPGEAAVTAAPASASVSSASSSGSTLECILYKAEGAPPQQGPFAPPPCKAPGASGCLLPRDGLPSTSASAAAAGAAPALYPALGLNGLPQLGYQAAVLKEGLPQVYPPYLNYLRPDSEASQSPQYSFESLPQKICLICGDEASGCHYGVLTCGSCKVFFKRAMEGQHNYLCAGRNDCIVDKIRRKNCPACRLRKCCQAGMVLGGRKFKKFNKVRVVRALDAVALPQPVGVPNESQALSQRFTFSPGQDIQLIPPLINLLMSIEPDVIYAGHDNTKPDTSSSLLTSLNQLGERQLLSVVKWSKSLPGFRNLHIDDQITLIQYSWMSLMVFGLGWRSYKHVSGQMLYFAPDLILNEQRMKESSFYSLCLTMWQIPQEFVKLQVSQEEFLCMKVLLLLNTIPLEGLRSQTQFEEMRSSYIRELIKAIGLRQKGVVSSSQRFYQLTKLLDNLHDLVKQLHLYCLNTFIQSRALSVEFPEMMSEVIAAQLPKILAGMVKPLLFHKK
# Thyrotropin receptor (Homo sapiens), sequence (P16473 whole entry, looked up): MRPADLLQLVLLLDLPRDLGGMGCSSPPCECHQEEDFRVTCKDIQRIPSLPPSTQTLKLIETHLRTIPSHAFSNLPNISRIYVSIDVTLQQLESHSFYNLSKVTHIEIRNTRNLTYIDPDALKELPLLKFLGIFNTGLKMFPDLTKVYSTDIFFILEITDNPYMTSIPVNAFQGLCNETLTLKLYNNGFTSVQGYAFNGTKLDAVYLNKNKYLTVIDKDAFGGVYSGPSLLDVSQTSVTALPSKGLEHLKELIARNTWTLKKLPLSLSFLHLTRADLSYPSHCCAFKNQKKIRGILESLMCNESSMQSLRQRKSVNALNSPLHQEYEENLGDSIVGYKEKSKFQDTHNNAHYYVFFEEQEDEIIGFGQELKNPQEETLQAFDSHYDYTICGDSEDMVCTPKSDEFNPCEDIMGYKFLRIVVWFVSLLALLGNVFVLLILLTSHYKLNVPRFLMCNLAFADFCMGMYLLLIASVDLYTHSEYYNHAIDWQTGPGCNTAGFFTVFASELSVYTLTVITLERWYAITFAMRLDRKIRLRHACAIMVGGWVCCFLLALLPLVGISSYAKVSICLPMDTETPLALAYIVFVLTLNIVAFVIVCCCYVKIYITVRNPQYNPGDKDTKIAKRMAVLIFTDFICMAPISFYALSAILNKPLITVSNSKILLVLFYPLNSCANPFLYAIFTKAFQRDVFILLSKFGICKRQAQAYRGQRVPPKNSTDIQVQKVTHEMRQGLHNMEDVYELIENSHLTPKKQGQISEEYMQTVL
# Thyrotropin-releasing hormone receptor (Homo sapiens), sequence (P34981 whole entry, looked up): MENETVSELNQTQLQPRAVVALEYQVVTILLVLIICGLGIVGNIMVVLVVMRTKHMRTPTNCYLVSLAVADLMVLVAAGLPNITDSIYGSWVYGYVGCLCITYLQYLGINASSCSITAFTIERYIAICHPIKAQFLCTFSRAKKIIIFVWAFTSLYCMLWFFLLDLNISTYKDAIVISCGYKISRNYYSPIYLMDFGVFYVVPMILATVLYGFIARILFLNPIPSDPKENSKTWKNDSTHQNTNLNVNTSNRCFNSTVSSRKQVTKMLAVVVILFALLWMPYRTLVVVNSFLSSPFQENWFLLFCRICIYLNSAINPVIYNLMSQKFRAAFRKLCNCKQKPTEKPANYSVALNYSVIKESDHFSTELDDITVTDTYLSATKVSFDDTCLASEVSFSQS
# Nuclear receptor subfamily 1 group I member 2 (Rattus norvegicus), sequence (Q9R1A7 whole entry, looked up): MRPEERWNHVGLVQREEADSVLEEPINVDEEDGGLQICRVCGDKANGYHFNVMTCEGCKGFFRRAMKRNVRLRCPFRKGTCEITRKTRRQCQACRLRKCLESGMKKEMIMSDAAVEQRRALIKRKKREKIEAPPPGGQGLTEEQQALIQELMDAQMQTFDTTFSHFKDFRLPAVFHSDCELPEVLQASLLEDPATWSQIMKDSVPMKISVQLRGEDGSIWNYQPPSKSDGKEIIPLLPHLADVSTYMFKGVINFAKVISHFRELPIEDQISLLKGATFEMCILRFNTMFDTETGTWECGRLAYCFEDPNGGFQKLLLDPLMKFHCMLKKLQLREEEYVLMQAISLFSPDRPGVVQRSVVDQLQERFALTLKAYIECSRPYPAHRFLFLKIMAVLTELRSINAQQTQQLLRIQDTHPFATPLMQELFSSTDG
Compound,Potency [1],outcome [2],outcome [3],outcome [4],Potency [5],outcome [6],Potency [7],outcome [8],outcome [9],outcome [10],outcome [11],Potency [12],outcome [13],outcome [14],Potency [15],outcome [16],outcome [17],Potency [18],Potency [19],max activation [20]
Cc1cc(O)c(Cl)cc1C,inactive,inactive,inactive,inactive,inactive,inactive,inactive,inactive,inactive,inactive,inactive,inactive,inactive,inactive,inactive,inactive,inactive,inactive,,
Clc1ccc2c(c1)Nc1ccccc1S2,inactive,inactive,inactive,inactive,,,inactive,inactive,inactive,inactive,,,inactive,inactive,inactive,inactive,inactive,33.5 µM (active),7.5 µM (active),
CC(CC(=O)Cl)CC(C)(C)C (stereo not given),inactive,inactive,inactive,inactive,12.3 µM (active),,,inactive,inactive,inactive,,,inactive,inactive,inactive,inactive,inactive,inactive,inactive,
Cc1ccc(OC(=O)CC(C)C)cc1,inactive,inactive,inactive,inactive,,inactive,inactive,inactive,inactive,inactive,inactive,inactive,inactive,inactive,inactive,inactive,inactive,inactive,,
CC(C)C[P+](C)(CC(C)C)CC(C)C,inactive,inactive,inactive,inactive,,inactive,inactive,inactive,inactive,inactive,inactive,inactive,inactive,inactive,inactive,inactive,inactive,inactive,,
O=C(O)/C=C(\CC(=O)O)C(=O)O,inactive,inactive,inactive,inactive,,inactive,inactive,inactive,inactive,inactive,inactive,inactive,inactive,inactive,inactive,inactive,inactive,inactive,inactive,
CC(=O)O[C@@H]1CC2C3CCc4cc(OC(=O)c5ccccc5)ccc4C3CCC2(C)[C@H]1OC(C)=O (stereo not given in full),47.3 nM (active),inactive,inactive,inactive,inactive,,inactive,inactive,inactive,inactive,inactive,inactive,inactive,inactive,inactive,inactive,inactive,inactive,,
O=C1c2ccccc2C(=O)N1CO,inactive,inactive,inactive,inactive,inactive,inactive,inactive,inactive,inactive,inactive,inactive,inactive,inactive,inactive,inactive,,inactive,inactive,,
C/C(Cl)=C/CCl,inactive,inactive,inactive,inactive,inactive,inactive,inactive,inactive,inactive,inactive,inactive,inactive,inactive,inactive,inactive,inactive,inactive,inactive,,
CCCCc1ccc(Cl)cc1,inactive,inactive,inactive,inactive,,,inactive,,inactive,inactive,inactive,inactive,inactive,inactive,inactive,,,inactive,inactive,
Cc1ccc(S(=O)(=O)NC(=O)NN2CC3CCCC3C2)cc1 (stereo not given),inactive,inactive,,inactive,inactive,inactive,inactive,inactive,inactive,inactive,inactive,inactive,inactive,inactive,inactive,inactive,inactive,inactive,inactive,1.11%
CC(=O)Nc1ccc(OCCOCCOc2ccc(NC(C)=O)cc2)cc1,inactive,inactive,inactive,inactive,,inactive,inactive,inactive,inactive,inactive,,,inactive,inactive,inactive,inactive,inactive,inactive,inactive,-0.187%
Clc1cc(Cl)c(Cl)c(Cl)c1Cl,inactive,inactive,inactive,inactive,,inactive,inactive,,inactive,inactive,inactive,inactive,inactive,inactive,inactive,inactive,,inactive,inactive,
Cc1ccccc1C#N,inactive,inactive,inactive,inactive,,inactive,inactive,inactive,,inactive,inactive,inactive,inactive,inactive,inactive,inactive,inactive,inactive,inactive,
